11 compounds from PubChem BioAssay (Tox21) can be followed below.

Records with an inconclusive call do not appear. Unmarked numbers belong to inactive results. Calls of active or inactive are those of the source. Unless noted, calls come from the whole dose curve; as a rule, active = well fitted curve in the direction sought with a large enough effect in the repeat runs; inconclusive = weak or mixed curves; inactive = no such curve, though single readings can be large; an effect the other way counts as inactive or inconclusive.

Assay [1] can be described thus: qHTS assay to identify small molecule agonists of the vitamin D receptor (VDR) signaling pathway - cell viability counter screen (AID 743224). Note: nearly all actives have a fitted effect of over 50% in size. An outline of the steps: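 Cells: VDR-bla, 2,000/well, settled 4 h. Treatment: compounds in DMSO, 16 h, 37C/5% CO2. Readout: CellTiter-Glo luminescence after 30 min RT.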
In general terms: Quantitative high-throughput screening tests each substance at several concentrations.

Assay [2] can be described thus: qHTS assay to identify small molecule antagonists of the vitamin D receptor (VDR) signaling pathway - cell viability counter screen (AID 743225). Note: nearly all actives have a fitted effect of over 50% in size. An outline of the steps: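 VDR-UAS-bla HEK 293T cells were plated and incubated 4 h at 37C, then dosed with compound plus 3 nM (final) 1-alpha,25-dihydroxyvitamin D3 for 16 h. After the 2 h beta-lactamase read, viability in the same wells was read as CellTiter-Glo luminescence after 30 min at room temperature.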

A short description of assay [3]: qHTS assay to identify small molecule agonists of the NFkB signaling pathway - cell viability counter screen (AID 1159515; calls by dose curve; note: nearly all actives have a fitted effect of over 55% in size). The procedure, abridged:
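Cells are seeded (2,000 NFkB-bla ME-180 per well), rested overnight, and dosed with DMSO-dissolved compounds for 5 hr at 37 C. Viability is then read by CellTiter-Glo luminescence after 30 min at room temperature.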

Assay [4] is described as follows: qHTS assay to identify small molecule agonists of the endoplasmic reticulum stress response signaling pathway (AID 1159516; active = well fitted activation curve with a large enough effect in the signal ratio in the repeat runs, not every such curve was filed as active; the % refers to the signal ratio). An outline of the steps:
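Cells are seeded at 1,500 per well and incubated overnight. Compounds in DMSO are added for 5 hr at 37 C, then beta-lactamase FRET substrate for 2 hr at room temperature, and fluorescence at 460 and 530 nm is measured.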

Assay [5] in a line: qHTS assay to identify small molecule antagonists of the retinoid-related orphan receptor gamma (ROR-gamma) signaling pathway - cell viability counter screen (AID 1159520). Note: nearly all actives have a fitted effect of over 50% in size. An outline of the steps: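 Cytotoxicity was read from cellular ATP (CellTiter-Glo luminescence) after 16 hr at 37 C with 1 uM doxycycline induction. The inducer was added 2 hr after compound transfer to Tet-on ROR gamma CHO cells.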

The target of assay [6] is Nuclear receptor ROR-gamma (Homo sapiens) (UniProt P51449). The experiment in a line: qHTS assay to identify small molecule antagonists of the retinoid-related orphan receptor gamma (ROR-gamma) signaling pathway (AID 1159521;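 note: CHO cells with doxycycline inducible ROR-gamma driving an RORE luciferase reporter; top concentration of the series differs between compounds; nearly all actives have a fitted effect of over 50% in size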). The procedure, abridged:
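Tet-on ROR-gamma CHO cells with ROR response element-luciferase reporter; compounds added 2 hr before 1 uM doxycycline induction, then 16 hr at 37 C. Antagonism scored as decreased ONE-Glo luminescence.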

Assay [7] in a line: qHTS assay to identify small molecule agonists of the AP-1 signaling pathway - cell viability counter screen (AID 1159525; calls by dose curve; note: nearly all actives have a fitted effect of over 55% in size). The procedure, abridged: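 Intracellular ATP by Cell Titer Glo luminescence (30 min, RT) in the same ME-180 AP-1-bla wells after the 5 h compound exposure at 37 °C. Normalised to tetra n-octyl ammonium bromide and DMSO controls.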
Assay [8] in a line: qHTS assay to identify small molecule agonists of the AP-1 signaling pathway (AID 1159526; calls by dose curve).
Assay [9] addresses Retinoic acid receptor RXR-alpha (Homo sapiens) (UniProt P19793). The experiment in a line: qHTS assay to identify small molecule agonists of the RXR signaling pathway (AID 1159527; calls by dose curve; note: nearly all actives have a fitted effect of over 35% in size). The procedure, abridged: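 GeneBLAzer RXR-alpha-UAS-bla HEK 293T cells in 2% charcoal-stripped FBS medium were exposed to compounds for 16 hr at 37 C in agonist mode. Beta-lactamase reporter read as 460/530 nm FRET ratio after 2 hr substrate loading.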

The nature of assay [10]: qHTS assay to identify small molecule agonists of the RXR signaling pathway - cell viability counter screen (AID 1159529). Note: nearly all actives have a fitted effect of over 50% in size. An outline of the steps:
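RXR-alpha-UAS-bla HEK 293T cells in medium with 2% charcoal-stripped FBS were pre-incubated 5 hr, then compound-treated 16 hr at 37 C. Viability was read by CellTiter-Glo luminescence in the same wells as the beta-lactamase assay, with tetraoctyl ammonium bromide as positive control.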

Assay [11] can be described thus: qHTS assay to identify small molecule antagonists of the retinoid acid receptor (RAR) signaling pathway - cell viability counter screen (AID 1159551). Note: nearly all actives have a fitted effect of over 35% in size. The procedure, abridged:
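Cells (C3RL4) are plated, incubated overnight, dosed with compound in DMSO, then given retinol at 1 uM final. After 6 h at 37 C, CellTiter-Glo is added and luminescence read following 30 min at room temperature.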

Assay [12] is described as follows: qHTS assay to identify small molecule antagonists of the retinoic acid receptor (RAR) signaling pathway (AID 1159552; note: nearly all actives have a fitted effect of over 50% in size). An outline of the steps: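 Retinol signaling pathway inhibitors screened in C3RL4 RARE-luciferase reporter cells seeded overnight at 37 C, then compounds added with 1 uM (final) retinol as pathway substrate. After 6 hr at 37 C, luciferase luminescence read after 30 min at room temperature.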

Assay [13] can be described thus: qHTS assay to identify small molecule agonists of the retinoic acid receptor (RAR) signaling pathway (AID 1159553). Note: potency is the fitted concentration of half-maximal effect. To be noted: C3RL4 RARE luciferase reporter, agonist, 6 h; activation: at 73.3 µM (top of the series) unless noted. The procedure, abridged:
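Seed C3RL4 reporter cells at 1,000 per well and incubate overnight at 37 C. Add compounds in DMSO, incubate 6 hr. Add luciferase reagent, wait 30 min at room temperature, read luminescence.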

Assay [14] in a line: qHTS assay to identify small molecule agonists of the endoplasmic reticulum stress response signaling pathway - cell viability counter screen (AID 1159517; calls by dose curve). The procedure, abridged: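 ESRE-bla HeLa cells (1,500/well) were plated overnight at 37 C and exposed to compounds for 5 hr. After the 2 hr beta-lactamase substrate read, CellTiter-Glo went into the same wells, and luminescence was read after 30 min at room temperature.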

A short description of assay [15]: qHTS assay to identify small molecule antagonists of the estrogen related receptor (ERR) signaling pathway - cell viability counter screen (AID 1224818). The procedure, abridged: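 ERR cells, 2,000/well; 6 h settle at 37 C/5% CO2; compound pin transfer (DMSO); 17.5 h at 37 C; CellTiter-Fluor, 30 min, fluorescence read.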
The nature of assay [16]: qHTS assay to identify small molecule antagonists of the estrogen related receptor (ERR) signaling pathway (AID 1224819). The procedure, abridged: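 qHTS in ERR cells, 2,000/well, 1536 format. Cpd (DMSO) added after 6 h settle, 18 h 37 C. One-Glo luminescence, 30 min RT.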
The nature of assay [17]: qHTS assay to identify small molecule agonists of the estrogen related receptor (ERR) signaling pathway (AID 1224820). An outline of the steps: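 An ERR cell line provided by NTP was seeded at 2,000 cells per well and allowed to settle for 6 h before compounds in DMSO were added. After 18 h at 37 C, luciferase activity was measured by One-Glo luminescence.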
Assay [18] is described as follows: qHTS assay to identify small molecule antagonists of the estrogen related receptor signaling pathway with the pleiotropic PPARgamma coactivator (PGC) cell viability counter screen (AID 1224822). The procedure, abridged: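 Multiplexed viability counter screen run in PGC/ERR cells treated with compounds for 17.5 h at 37 C; live-cell protease signal measured by CellTiter-Fluor fluorescence.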

Chain of Retinoic acid receptor RXR-alpha (Homo sapiens) (P19793 whole entry, looked up): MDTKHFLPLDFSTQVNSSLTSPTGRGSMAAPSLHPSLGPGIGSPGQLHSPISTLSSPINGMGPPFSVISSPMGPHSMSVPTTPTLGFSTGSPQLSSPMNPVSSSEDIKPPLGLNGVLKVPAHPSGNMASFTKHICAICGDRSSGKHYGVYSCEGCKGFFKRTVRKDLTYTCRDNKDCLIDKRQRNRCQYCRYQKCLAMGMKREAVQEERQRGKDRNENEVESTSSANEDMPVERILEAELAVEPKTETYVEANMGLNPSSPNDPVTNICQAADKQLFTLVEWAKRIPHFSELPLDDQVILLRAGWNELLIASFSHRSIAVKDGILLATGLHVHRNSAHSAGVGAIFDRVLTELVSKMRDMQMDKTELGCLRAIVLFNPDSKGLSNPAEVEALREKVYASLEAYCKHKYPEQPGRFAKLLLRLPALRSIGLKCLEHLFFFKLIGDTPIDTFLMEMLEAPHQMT

On to `Cc1ccc(N/N=c2\c(=O)cc/c(=N\Nc3ccc(S(=O)(=O)O)cc3)c2=O)c(C)c1`, for which the Potency entry in [1], in [2], in assay [3], in assay [4], in assay [5] and in assay [6] was “inactive” throughout. Also, the Potency entry in assay [7], in [8], in assay [9], in assay [10], in assay [11] and in assay [12] was “inactive” in each case. The Potency result in assay [13] is “inactive”.

For the compound `COc1cc(S(=O)(=O)O)c(C)cc1N=Nc1c(O)ccc2cc(S(=O)(=O)O)ccc12`, the Potency entry in assay [1], in [2], in [3], in [4], in [14] and in assay [7] was “inactive” each time. The Potency result in assay [8] and in assay [10] was “inactive” each time.

In the case of `CCC(=O)C(=O)CC`, the Potency result in assay [1], in assay [2], in assay [3], in assay [4], in assay [5] and in assay [6] was “inactive” throughout. The Potency entry in [7], in assay [8], in [9], in [10], in assay [11] and in assay [12] was “inactive” throughout. For the same compound, the Potency result in assay [13] was “inactive”.

As for `CC(N=C(NC#N)Nc1ccncc1)C(C)(C)C` (stereo not drawn), the Potency result in assay [2], in assay [3], in [4], in [5], in assay [6] and in [7] was “inactive” in each case. In addition, the Potency entry in [8], in assay [9], in [11], in assay [13], in [16] and in assay [18] was “inactive” each time. Also, the compound was classed as inactive in assay [15] and in assay [17].

On to `O=C1C(c2[nH]c3ccc(S(=O)(=O)O)cc3c2O)=Nc2ccc(S(=O)(=O)O)cc21`, for which the Potency result in [2], in assay [3], in assay [4], in assay [14], in [6] and in [7] was “inactive” each time. For the same compound, the Potency entry in assay [8] and in assay [12] was “inactive” throughout.

As to `Nc1cc(Cl)c(O)c(Cl)c1`, the Potency entry in assay [1], in assay [2], in assay [3], in [4], in [14] and in assay [10] was “inactive” each time. Moreover, the Potency result in [11] is “inactive”.

Turning to `C=CC(C)(CCC=C(C)C)OC=O` (stereo not drawn), the Potency result in [1], in [3], in assay [4], in assay [5], in assay [6] and in assay [7] was “inactive” each time. Moreover, the Potency entry in [8], in assay [9], in assay [10] and in assay [11] was “inactive” each time.

In the case of `CC(C)CCOC(=O)/C=C/c1ccccc1`, the Potency entry in assay [3], in assay [4], in assay [5], in assay [6], in assay [7] and in [8] was “inactive” in each case. Also, the Potency entry in assay [9], in assay [10], in [11] and in assay [12] was “inactive” in each case. For the same compound, the Potency in assay [13] is 10.9 µM (active).

As for `CCCc1ccc(OCC(=O)N2CCN(C(=O)COc3ccc(CCC)cc3OC)CC2)c(OC)c1`, the Potency result in assay [2], in assay [3], in assay [4], in assay [14], in assay [7] and in assay [8] was “inactive” throughout. Moreover, the Potency result in assay [11] and in [12] was “inactive” throughout.

Regarding `CCCCOC(=O)CO`, the Potency entry in assay [2], in assay [3], in assay [4], in [5], in assay [6] and in assay [7] was “inactive” each time. Further, the Potency entry in [8], in assay [9] and in assay [11] was “inactive” each time.

Regarding `O=[N+]([O-])c1ccc(F)c(Cl)c1`, the Potency result in assay [1], in [2], in assay [3], in assay [4], in [5] and in assay [6] was “inactive” in each case. The Potency entry in [7], in assay [8], in [9], in [11], in [12] and in [13] was “inactive” throughout.
